This excerpt belongs to a sample that is enriched for the strongest signals.
Key:
Test in all cases: glycan array binding signal (z-score within array); higher = stronger binding
Conditions in all cases: glycan notation: IUPAC condensed, linker removed
[1] = biological target: Fuc(a1-2)Gal(b1-3)GalNAc(a1-3)[Fuc(a1-2)]Gal(b1-4)GlcNAc
How it was run: (§1)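 Columns mapping to the same glycan were averaged after glycan names were converted to IUPAC-condensed notation. The data come from 3228 arrays in the Consortium for Functional Glycomics database, limited to those with an available protein sequence. Binding is reported as a within-array Z-score averaged across arrays of one protein sequence and across linkers.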

[2] = biological target: Fuc(a1-2)Gal(b1-4)GlcNAc(b1-3)Gal(b1-4)GlcNAc(b1-2)Man(a1-3)[Fuc(a1-2)Gal(b1-4)GlcNAc(b1-3)Gal(b1-4)GlcNAc(b1-2)Man(a1-6)]Man(b1-4)GlcNAc(b1-4)GlcNAc
How it was run: as §1

[3] = biological target: Fuc(a1-2)[Gal(a1-3)]Gal(b1-4)[Fuc(a1-3)]GlcNAc(b1-3)GalNAc
How it was run: as §1

[4] = biological target: Fuc(a1-2)[GalNAc(a1-3)]Gal(b1-3)GalNAc(a1-3)[Fuc(a1-2)]Gal(b1-4)GlcNAc
How it was run: as §1

[5] = biological target: Fuc(a1-2)[GalNAc(a1-3)]Gal(b1-4)GlcNAc(b1-2)Man(a1-3)[Fuc(a1-2)[GalNAc(a1-3)]Gal(b1-4)GlcNAc(b1-2)Man(a1-6)]Man(b1-4)GlcNAc(b1-4)GlcNAc
How it was run: as §1

[6] = biological target: Fuc(a1-2)[GalNAc(a1-3)]Gal(b1-4)[Fuc(a1-3)]GlcNAc(b1-3)GalNAc
How it was run: as §1

[7] = biological target: Fuc(a1-3)[Gal(b1-4)]Glc6S
How it was run: as §1

[8] = biological target: Fuc(a1-3)[Gal(b1-4)]GlcNAc
How it was run: as §1

[9] = biological target: Gal(a1-3)Gal(b1-3)[Fuc(a1-4)]GlcNAc(b1-2)Man(a1-3)[Gal(a1-3)Gal(b1-3)[Fuc(a1-4)]GlcNAc(b1-2)Man(a1-6)]Man(b1-4)GlcNAc(b1-4)GlcNAc
How it was run: as §1

[10] = biological target: Gal(a1-3)Gal(b1-4)[Fuc(a1-3)]GlcNAc(b1-2)Man(a1-3)[Gal(a1-3)Gal(b1-4)[Fuc(a1-3)]GlcNAc(b1-2)Man(a1-6)]Man(b1-4)GlcNAc(b1-4)GlcNAc
How it was run: as §1

[11] = biological target: Gal(b1-3)GalNAc(b1-3)Gal(a1-4)Gal(b1-4)Glc
How it was run: as §1

[12] = biological target: Gal(b1-3)GalNAc(b1-4)[Neu5Ac(a2-3)]Gal(b1-4)Glc
How it was run: as §1

[13] = biological target: Gal(b1-3)GlcNAc(b1-2)Man(a1-3)[Gal(b1-3)GlcNAc(b1-2)Man(a1-6)]Man(b1-4)GlcNAc(b1-4)GlcNAc
How it was run: as §1

[14] = biological target: Gal(b1-3)GlcNAc(b1-3)Gal(b1-4)GlcNAc(b1-6)[Gal(b1-3)GlcNAc(b1-3)]Gal(b1-4)Glc
How it was run: as §1

[15] = biological target: Gal(b1-3)GlcNAc6S
How it was run: as §1

[16] = biological target: Gal(b1-3)[Fuc(a1-4)]GlcNAc(b1-6)GalNAc
How it was run: as §1

[17] = biological target: Gal(b1-3)[GlcNAc(b1-6)]GalNAc
How it was run: as §1

[18] = biological target: Gal(b1-3)[Neu5Ac(a2-6)]GlcNAc(b1-4)Gal(b1-4)Glc
How it was run: as §1

[19] = biological target: Gal(b1-4)GlcNAc(b1-2)Man(a1-3)[Man(a1-6)]Man(b1-4)GlcNAc(b1-4)GlcNAc
How it was run: as §1

[20] = biological target: Gal(b1-4)GlcNAc(b1-2)[Gal(b1-4)GlcNAc(b1-6)]Man(a1-6)[Gal(b1-4)GlcNAc(b1-2)Man(a1-3)]Man(b1-4)GlcNAc(b1-4)[Fuc(a1-6)]GlcNAc
How it was run: as §1

[21] = biological target: Gal(b1-4)GlcNAc(b1-3)Gal(b1-3)GalNAc
How it was run: as §1

[22] = biological target: Gal(b1-4)GlcNAc(b1-3)Gal(b1-4)GlcNAc(b1-3)Gal(b1-4)GlcNAc(b1-2)Man(a1-3)[Gal(b1-4)GlcNAc(b1-3)Gal(b1-4)GlcNAc(b1-3)Gal(b1-4)GlcNAc(b1-2)Man(a1-6)]Man(b1-4)GlcNAc(b1-4)GlcNAc
How it was run: as §1

[23] = biological target: Gal(b1-4)GlcNAc(b1-3)Gal(b1-4)GlcNAc(b1-3)Gal(b1-4)GlcNAc(b1-3)Gal(b1-4)GlcNAc(b1-2)Man(a1-3)[Gal(b1-4)GlcNAc(b1-3)Gal(b1-4)GlcNAc(b1-3)Gal(b1-4)GlcNAc(b1-3)Gal(b1-4)GlcNAc(b1-2)Man(a1-6)]Man(b1-4)GlcNAc(b1-4)[Fuc(a1-6)]GlcNAc
How it was run: as §1

[24] = biological target: Gal(b1-4)GlcNAc(b1-3)Gal(b1-4)GlcNAc(b1-3)Gal(b1-4)GlcNAc(b1-3)Gal(b1-4)GlcNAc(b1-3)Gal(b1-4)GlcNAc(b1-2)[Gal(b1-4)GlcNAc(b1-3)Gal(b1-4)GlcNAc(b1-3)Gal(b1-4)GlcNAc(b1-3)Gal(b1-4)GlcNAc(b1-3)Gal(b1-4)GlcNAc(b1-6)]Man(a1-6)[Gal(b1-4)GlcNAc(b1-3)Gal(b1-4)GlcNAc(b1-3)Gal(b1-4)GlcNAc(b1-3)Gal(b1-4)GlcNAc(b1-3)Gal(b1-4)GlcNAc(b1-2)Man(a1-3)]Man(b1-4)GlcNAc(b1-4)[Fuc(a1-6)]GlcNAc
How it was run: as §1

[25] = biological target: Gal(b1-4)GlcNAc6P
How it was run: as §1

[26] = biological target: Gal(b1-6)Gal
How it was run: as §1

[27] = biological target: Gal3S(b1-3)GalNAc
How it was run: as §1

[28] = biological target: Gal3S(b1-3)GlcNAc
How it was run: as §1

[29] = biological target: Gal6S(b1-4)GlcNAc
How it was run: as §1

[30] = biological target: GalNAc(a1-3)GalNAc(b1-3)Gal(a1-4)Gal(b1-4)Glc
How it was run: as §1

[31] = biological target: GalNAc(b1-3)Gal(a1-4)Gal(b1-4)GlcNAc
How it was run: as §1

[32] = biological target: Glc(a1-4)Glc(a1-4)Glc(a1-4)Glc
How it was run: as §1

[33] = biological target: GlcNAc(b1-2)[GlcNAc(b1-4)]Man(a1-3)[GlcNAc(b1-4)][GlcNAc(b1-2)[GlcNAc(b1-6)]Man(a1-6)]Man(b1-4)GlcNAc(b1-4)[Fuc(a1-6)]GlcNAc
How it was run: as §1

[34] = biological target: GlcNAc(b1-3)Gal(b1-4)GlcNAc(b1-3)Gal(b1-4)GlcNAc(b1-2)[GlcNAc(b1-3)Gal(b1-4)GlcNAc(b1-3)Gal(b1-4)GlcNAc(b1-6)]Man(a1-6)[GlcNAc(b1-3)Gal(b1-4)GlcNAc(b1-3)Gal(b1-4)GlcNAc(b1-2)Man(a1-3)]Man(b1-4)GlcNAc(b1-4)[Fuc(a1-6)]GlcNAc
How it was run: as §1

[35] = biological target: GlcNAc(b1-3)Gal(b1-4)GlcNAc(b1-6)[GlcNAc(b1-3)]Gal(b1-4)GlcNAc
How it was run: as §1

[36] = biological target: Man(a1-3)[Man(a1-6)]Man(a1-6)[Man(a1-3)]Man
How it was run: as §1

[37] = biological target: Man(a1-3)[Man(a1-6)]Man(a1-6)[Man(a1-3)]Man(b1-4)GlcNAc(b1-4)GlcNAc
How it was run: as §1

[38] = biological target: Neu5Ac(a2-3)Gal(b1-3)GlcNAc(b1-4)Gal(b1-4)Glc
How it was run: as §1

[39] = biological target: Neu5Ac(a2-3)Gal(b1-4)Glc
How it was run: as §1

[40] = biological target: Neu5Ac(a2-3)Gal(b1-4)GlcNAc(b1-3)GalNAc
How it was run: as §1

[41] = biological target: Neu5Ac(a2-3)Gal(b1-4)[Fuc(a1-3)]GlcNAc(b1-6)[Gal(b1-3)]GalNAc
How it was run: as §1

[42] = biological target: Neu5Ac(a2-6)Gal(b1-4)GlcNAc(b1-2)Man(a1-3)[Man(a1-6)]Man(b1-4)GlcNAc(b1-4)GlcNAc
How it was run: as §1

[43] = biological target: Neu5Ac(a2-6)Gal(b1-4)GlcNAc(b1-3)Gal(b1-4)GlcNAc(b1-6)[Gal(b1-3)]GalNAc
How it was run: as §1

[44] = biological target: Neu5Ac(a2-6)GalNAc(b1-4)GlcNAc6S
How it was run: as §1

[45] = biological target: Neu5Ac(a2-8)Neu5Ac(a2-8)Neu5Ac
How it was run: as §1

[46] = biological target: Neu5Gc(a2-3)Gal(b1-3)[Fuc(a1-4)]GlcNAc
How it was run: as §1

[47] = biological target: Neu5Gc(a2-3)Gal(b1-4)GlcNAc
How it was run: as §1

B1: SBD-G4S3-SBD (protein)
chain: MASIPSSASVQLDSYNYDGSTFSGKIYVKNIAYSKKVTVVYADGSDNWNNNGNIIAASFSGPISGSNYEYWTFSASVKGIKEFYIKYEVSGKTYYDNNNSANYQVSTGGGGSGGGGSGGGGSEFASIPSSASVQLDSYNYDGSTFSGKIYVKNIAYSKKVTVVYADGSDNWNNNGNIIAASFSGPISGSNYEYWTFSASVKGIKEFYIKYEVSGKTYYDNNNSANYQVST
glycan array binding signal (z-score) [1]: -0.396
glycan array binding signal (z-score) [2]: -0.362
glycan array binding signal (z-score) [3]: 0.033
glycan array binding signal (z-score) [4]: 1.17
glycan array binding signal (z-score) [5]: 6.16
glycan array binding signal (z-score) [6]: 4.46
glycan array binding signal (z-score) [7]: 2
glycan array binding signal (z-score) [8]: -0.355
glycan array binding signal (z-score) [9]: 7.53
glycan array binding signal (z-score) [10]: 0.036
glycan array binding signal (z-score) [11]: -0.324
glycan array binding signal (z-score) [12]: -0.263
glycan array binding signal (z-score) [13]: 4.15
glycan array binding signal (z-score) [14]: -0.42
glycan array binding signal (z-score) [15]: -0.404
glycan array binding signal (z-score) [16]: 4.38
glycan array binding signal (z-score) [17]: -0.371
glycan array binding signal (z-score) [18]: -0.092
glycan array binding signal (z-score) [19]: -0.387
glycan array binding signal (z-score) [20]: 4.53
glycan array binding signal (z-score) [21]: -0.052
glycan array binding signal (z-score) [22]: 1.38
glycan array binding signal (z-score) [23]: 7.46
glycan array binding signal (z-score) [24]: 8.43
glycan array binding signal (z-score) [25]: -0.348
glycan array binding signal (z-score) [26]: -0.136
glycan array binding signal (z-score) [27]: -0.369
glycan array binding signal (z-score) [28]: -0.406
glycan array binding signal (z-score) [29]: 4.01
glycan array binding signal (z-score) [30]: -0.403
glycan array binding signal (z-score) [31]: -0.37
glycan array binding signal (z-score) [32]: 5.44
glycan array binding signal (z-score) [33]: -0.39
glycan array binding signal (z-score) [34]: -0.26
glycan array binding signal (z-score) [35]: -0.406
glycan array binding signal (z-score) [36]: -0.125
glycan array binding signal (z-score) [37]: -0.351
glycan array binding signal (z-score) [38]: -0.389
glycan array binding signal (z-score) [39]: -0.399
glycan array binding signal (z-score) [40]: -0.327
glycan array binding signal (z-score) [41]: 4.53
glycan array binding signal (z-score) [42]: 0.556
glycan array binding signal (z-score) [43]: -0.221
glycan array binding signal (z-score) [44]: -0.365
glycan array binding signal (z-score) [45]: -0.377
glycan array binding signal (z-score) [46]: -0.366
glycan array binding signal (z-score) [47]: -0.326

Reference: the supplement of paper PMC8728848
